{
  "source": "PubChem BioAssay (NCI)",
  "note": "This is part of a sample that, as a whole, favours compounds with a hit. Of some 79,000 tested, about 15% had one in any assay. The source made the active and inactive calls. Cut-off read from the data, not from the text of the source: active = growth inhibition above about 70%; inactive = the rest.",
  "data": [
    {"test": "NCI Yeast Anticancer Drug Screen. Data for the sgs1 mgt1 strain (AID 161);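 note: 0% = growth of cultures given vehicle only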", "conditions": "S. cerevisiae sgs1 mgt1 strain, at 50.0 µM, hits give high values", "procedure,_shortened": "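Yeast cells carrying a defined DNA-repair defect were exposed to test compounds. Growth inhibition was measured relative to vehicle-treated controls.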", "values": [
      {"smiles": "COc1ccc(NC(=S)NNC(=O)c2nsc3ccccc23)cc1", "growth inhibition": "20.8% (inactive)"},
      {"smiles": "COc1ccc(CC2OCCC3c4ccccc4NC23)cc1OC", "note": "(stereo not given)", "growth inhibition": "0.7% (inactive)"},
      {"smiles": "C/C=N\\N1C(=O)c2ccccc2C1=O", "growth inhibition": "13.8% (inactive)"},
      {"smiles": "CC(C)=CC1C(C(=O)Oc2c(Cl)c(Cl)c(Cl)c(Cl)c2Cl)C1(C)C", "note": "(stereo not given)", "growth inhibition": "40.9% (inactive)"},
      {"smiles": "O=[N+]([O-])c1c(Cl)cc(Cl)c([N+](=O)[O-])c1-c1ccccc1", "growth inhibition": "-14.3% (inactive)"},
      {"smiles": "Cc1cccc(Nc2nnc(Nc3cccc(C)n3)c3ccccc23)n1", "growth inhibition": "-2.75% (inactive)"},
      {"smiles": "C/C(CC(=O)c1ccccc1)=C1\\C(=O)NN(c2ccccc2)C1=O", "growth inhibition": "67.7% (inactive)"},
      {"smiles": "O=C(/C=C/CC(O)(c1ccccc1)c1ccccc1)Nc1ccccc1Cl", "growth inhibition": "-4.85% (inactive)"},
      {"smiles": "COc1ccc(C(=O)c2ccc(C)c3c(C)cccc23)cc1", "growth inhibition": "4.9% (inactive)"},
      {"smiles": "O=C1NC(=O)N2CCCOC2C1c1ccccc1", "note": "(stereo not given)", "growth inhibition": "0.4% (inactive)"},
      {"smiles": "O=C1OC2(CC1n1cnc3ccccc3c1=O)C(=O)Nc1ccccc12", "note": "(stereo not given)", "growth inhibition": "8.5% (inactive)"},
      {"smiles": "COc1cc(OC)c(OC)cc1/C=N/N=C(\\N)NO", "growth inhibition": "-1.95% (inactive)"},
      {"smiles": "CN(C)CCCN(c1nc2cc(Cl)ccc2o1)c1nc2cc(Cl)ccc2o1", "growth inhibition": "36.1% (inactive)"},
      {"smiles": "COC(=O)C(C#N)(CCc1ccc([N+](=O)[O-])cc1)CCc1ccc([N+](=O)[O-])cc1", "growth inhibition": "3% (inactive)"},
      {"smiles": "Cc1ccc(S(=O)(=O)Nc2ccccc2-c2nc3ccc([N+](=O)[O-])cc3c(=O)o2)cc1", "growth inhibition": "22.1% (inactive)"},
      {"smiles": "CC(=O)Oc1ccc(C(C)C)cc1", "growth inhibition": "-25.3% (inactive)"},
      {"smiles": "Cc1cc(Cl)nc2ccc(Cc3ccc(Cl)cc3)cc12", "growth inhibition": "-5.2% (inactive)"},
      {"smiles": "Cc1cccc2c(CC(N)C(=O)O)c[nH]c12", "note": "(stereo not given)", "growth inhibition": "-18.9% (inactive)"},
      {"smiles": "N#Cc1cc2c3ccccc3ncc2c2ccccc12", "growth inhibition": "-3% (inactive)"},
      {"smiles": "C/C=N\\n1c(C)c(C#N)c(C#N)c1N", "growth inhibition": "-23.6% (inactive)"},
      {"smiles": "CC(=O)CC1CCc2ccc3ccccc3c2C1c1cccc2ccccc12", "note": "(stereo not given)", "growth inhibition": "-6.85% (inactive)"},
      {"smiles": "Cc1ccc(/C=C/C(=O)C(C)(C)CN2CCCCC2)cc1", "growth inhibition": "25.1% (inactive)"},
      {"smiles": "COC(=O)c1c2c(cc3c1CC1(C3)Cc3cc4c(c(C(C)=O)c3C1)CCC4)C=CC2", "note": "(stereo not given)", "growth inhibition": "-26.1% (inactive)"},
      {"smiles": "NC(=O)CNc1ccc(CC2CCOC2=O)cc1", "note": "(stereo not given)", "growth inhibition": "-5.9% (inactive)"},
      {"smiles": "C/C(=N/O)C1CC(C)([N+](=O)[O-])CCC1(C)O", "note": "(stereo not given)", "growth inhibition": "-19.2% (inactive)"},
      {"smiles": "CC(NC(=O)Nc1ccccc1Cl)c1ccccc1", "note": "(stereo not given)", "growth inhibition": "1.5% (inactive)"},
      {"smiles": "CCCCS(=O)(=O)C[N+](C)(CC)CC", "growth inhibition": "-5.45% (inactive)"},
      {"smiles": "O=C(NC(=O)c1ccc(Cl)c(Cl)c1)Nc1ccc(Cl)cc1", "growth inhibition": "-6.35% (inactive)"},
      {"smiles": "CC1=NC(C(=O)O)C(C)(C)S1", "note": "(stereo not given)", "growth inhibition": "-22.2% (inactive)"},
      {"smiles": "CC(=O)c1ccc(N=Nc2ccc3nonc3c2N)cc1", "growth inhibition": "-20.6% (inactive)"},
      {"smiles": "Cc1c(C(=N)N)oc2ccccc12", "growth inhibition": "0.4% (inactive)"},
      {"smiles": "CCCCCC(=O)Oc1c(C(C)CC)cc([N+](=O)[O-])cc1[N+](=O)[O-]", "note": "(stereo not given)", "growth inhibition": "98.5% (active)"},
      {"smiles": "CC(Oc1ccccc1)C(=O)NNC(=O)OC(C)(C)C", "note": "(stereo not given)", "growth inhibition": "-10.7% (inactive)"},
      {"smiles": "O=C(O)C(c1ccccc1)C(O)C1CCCCC1", "note": "(stereo not given)", "growth inhibition": "-1.15% (inactive)"},
      {"smiles": "CCC1CCCCC1O", "note": "(stereo not given)", "growth inhibition": "-30.5% (inactive)"},
      {"smiles": "CCCCCCSc1nc2c([nH]1)c(=O)n(C)c(=S)n2C", "growth inhibition": "1.35% (inactive)"},
      {"smiles": "COc1ccc(N2C(=O)C(C)SC23C(=O)Nc2ccccc23)cc1", "note": "(stereo not given)", "growth inhibition": "5.75% (inactive)"},
      {"smiles": "O=c1c2c(oc3cc(OCC4CO4)ccc13)CCC2", "note": "(stereo not given)", "growth inhibition": "-28.2% (inactive)"},
      {"smiles": "CNC(=S)NNc1ncnc2c1ncn2-c1ccc(C)cc1", "growth inhibition": "5.45% (inactive)"},
      {"smiles": "CCc1cccc(C)c1N1C(=O)C(=O)C(c2nc3ccccc3o2)C(=O)C1=O", "growth inhibition": "19.7% (inactive)"}
    ]},
    {"test": "NCI Yeast Anticancer Drug Screen. Data for the cln2 rad14 strain (AID 165);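 note: 0% = growth equal to vehicle treated cultures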", "conditions": "S. cerevisiae cln2 rad14 strain, at 50.0 µM, hits give high values", "procedure,_shortened": "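Relative to vehicle controls, growth inhibition of compound-treated cln2 rad14 yeast was recorded.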", "values": [
      {"smiles": "COc1ccc(NC(=S)NNC(=O)c2nsc3ccccc23)cc1", "growth inhibition": "7.35% (inactive)"},
      {"smiles": "COc1ccc(CC2OCCC3c4ccccc4NC23)cc1OC", "note": "(stereo not given)", "growth inhibition": "-10.2% (inactive)"},
      {"smiles": "C/C=N\\N1C(=O)c2ccccc2C1=O", "growth inhibition": "9.1% (inactive)"},
      {"smiles": "CC(C)=CC1C(C(=O)Oc2c(Cl)c(Cl)c(Cl)c(Cl)c2Cl)C1(C)C", "note": "(stereo not given)", "growth inhibition": "12.2% (inactive)"},
      {"smiles": "O=[N+]([O-])c1c(Cl)cc(Cl)c([N+](=O)[O-])c1-c1ccccc1", "growth inhibition": "7.75% (inactive)"},
      {"smiles": "Cc1cccc(Nc2nnc(Nc3cccc(C)n3)c3ccccc23)n1", "growth inhibition": "-4.25% (inactive)"},
      {"smiles": "C/C(CC(=O)c1ccccc1)=C1\\C(=O)NN(c2ccccc2)C1=O", "growth inhibition": "56.9% (inactive)"},
      {"smiles": "O=C(/C=C/CC(O)(c1ccccc1)c1ccccc1)Nc1ccccc1Cl", "growth inhibition": "2.5% (inactive)"},
      {"smiles": "COc1ccc(C(=O)c2ccc(C)c3c(C)cccc23)cc1", "growth inhibition": "-16.6% (inactive)"},
      {"smiles": "O=C1NC(=O)N2CCCOC2C1c1ccccc1", "note": "(stereo not given)", "growth inhibition": "-10.2% (inactive)"},
      {"smiles": "O=C1OC2(CC1n1cnc3ccccc3c1=O)C(=O)Nc1ccccc12", "note": "(stereo not given)", "growth inhibition": "8.3% (inactive)"},
      {"smiles": "COc1cc(OC)c(OC)cc1/C=N/N=C(\\N)NO", "growth inhibition": "3.05% (inactive)"},
      {"smiles": "CN(C)CCCN(c1nc2cc(Cl)ccc2o1)c1nc2cc(Cl)ccc2o1", "growth inhibition": "52.9% (inactive)"},
      {"smiles": "COC(=O)C(C#N)(CCc1ccc([N+](=O)[O-])cc1)CCc1ccc([N+](=O)[O-])cc1", "growth inhibition": "-6.7% (inactive)"},
      {"smiles": "Cc1ccc(S(=O)(=O)Nc2ccccc2-c2nc3ccc([N+](=O)[O-])cc3c(=O)o2)cc1", "growth inhibition": "1.1% (inactive)"},
      {"smiles": "CC(=O)Oc1ccc(C(C)C)cc1", "growth inhibition": "-13.6% (inactive)"},
      {"smiles": "Cc1cc(Cl)nc2ccc(Cc3ccc(Cl)cc3)cc12", "growth inhibition": "11.9% (inactive)"},
      {"smiles": "Cc1cccc2c(CC(N)C(=O)O)c[nH]c12", "note": "(stereo not given)", "growth inhibition": "-23.4% (inactive)"},
      {"smiles": "N#Cc1cc2c3ccccc3ncc2c2ccccc12", "growth inhibition": "-1.1% (inactive)"},
      {"smiles": "C/C=N\\n1c(C)c(C#N)c(C#N)c1N", "growth inhibition": "-14.1% (inactive)"},
      {"smiles": "CC(=O)CC1CCc2ccc3ccccc3c2C1c1cccc2ccccc12", "note": "(stereo not given)", "growth inhibition": "26.4% (inactive)"},
      {"smiles": "Cc1ccc(/C=C/C(=O)C(C)(C)CN2CCCCC2)cc1", "growth inhibition": "14.3% (inactive)"},
      {"smiles": "COC(=O)c1c2c(cc3c1CC1(C3)Cc3cc4c(c(C(C)=O)c3C1)CCC4)C=CC2", "note": "(stereo not given)", "growth inhibition": "1.35% (inactive)"},
      {"smiles": "NC(=O)CNc1ccc(CC2CCOC2=O)cc1", "note": "(stereo not given)", "growth inhibition": "0.95% (inactive)"},
      {"smiles": "C/C(=N/O)C1CC(C)([N+](=O)[O-])CCC1(C)O", "note": "(stereo not given)", "growth inhibition": "-8.5% (inactive)"},
      {"smiles": "CC(NC(=O)Nc1ccccc1Cl)c1ccccc1", "note": "(stereo not given)", "growth inhibition": "-10.8% (inactive)"},
      {"smiles": "CCCCS(=O)(=O)C[N+](C)(CC)CC", "growth inhibition": "-6.85% (inactive)"},
      {"smiles": "O=C(NC(=O)c1ccc(Cl)c(Cl)c1)Nc1ccc(Cl)cc1", "growth inhibition": "-32.6% (inactive)"},
      {"smiles": "CC1=NC(C(=O)O)C(C)(C)S1", "note": "(stereo not given)", "growth inhibition": "-0.95% (inactive)"},
      {"smiles": "CC(=O)c1ccc(N=Nc2ccc3nonc3c2N)cc1", "growth inhibition": "-10.2% (inactive)"},
      {"smiles": "Cc1c(C(=N)N)oc2ccccc12", "growth inhibition": "-31.5% (inactive)"},
      {"smiles": "CCCCCC(=O)Oc1c(C(C)CC)cc([N+](=O)[O-])cc1[N+](=O)[O-]", "note": "(stereo not given)", "growth inhibition": "97.7% (active)"},
      {"smiles": "CC(Oc1ccccc1)C(=O)NNC(=O)OC(C)(C)C", "note": "(stereo not given)", "growth inhibition": "-0.75% (inactive)"},
      {"smiles": "O=C(O)C(c1ccccc1)C(O)C1CCCCC1", "note": "(stereo not given)", "growth inhibition": "-13.1% (inactive)"},
      {"smiles": "CCC1CCCCC1O", "note": "(stereo not given)", "growth inhibition": "7.35% (inactive)"},
      {"smiles": "CCCCCCSc1nc2c([nH]1)c(=O)n(C)c(=S)n2C", "growth inhibition": "1.5% (inactive)"},
      {"smiles": "COc1ccc(N2C(=O)C(C)SC23C(=O)Nc2ccccc23)cc1", "note": "(stereo not given)", "growth inhibition": "2.5% (inactive)"},
      {"smiles": "O=c1c2c(oc3cc(OCC4CO4)ccc13)CCC2", "note": "(stereo not given)", "growth inhibition": "-24.9% (inactive)"},
      {"smiles": "CNC(=S)NNc1ncnc2c1ncn2-c1ccc(C)cc1", "growth inhibition": "29.7% (inactive)"},
      {"smiles": "CCc1cccc(C)c1N1C(=O)C(=O)C(c2nc3ccccc3o2)C(=O)C1=O", "growth inhibition": "16% (inactive)"}
    ]}
  ]
}
